Test results reported in PubChem BioAssay (NCATS).
Results filed as inconclusive are left out. Active and inactive are the calls of the source. Unless noted, the call rests on the fitted dose curve; in most records, active means well fitted curve in the direction sought with a large enough effect; inconclusive means small, poorly fitted or top-dose-only effect, or another doubt; inactive means no such curve, though single readings can be large; an effect the other way counts as inactive or inconclusive. Where a SMILES comes first, the peptide text is derived from it.

Assays:
N140 = test: qHTS profiling for inhibitors of Plasmodium falciparum proliferation (AID 504749); further: nearly all actives have a fitted effect of over 60% in size; details: P. falciparum in erythrocytes, SYBR Green DNA, 72 h; series mostly up to 28.7 µM
Summary of the method: (§1)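 Quantitative HTS: compounds pinned into medium, infected erythrocytes added (0.3% parasitemia, 2.5% hematocrit), 72 h culture at 37 C under 5% CO2. Saponin/Triton lysis with SYBR Green I, overnight RT, then fluorescence read.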

P93_24 = test: as above; details: P. falciparum in erythrocytes, SYBR Green DNA, 72 h; series mostly up to 28.7 µM
Summary of the method: as §1

P94_40 = test: as above; details: P. falciparum in erythrocytes, SYBR Green DNA, 72 h; series mostly up to 28.7 µM
Summary of the method: as §1

PAD = test: as above; details: P. falciparum in erythrocytes, SYBR Green DNA, 72 h; series mostly up to 28.7 µM
Summary of the method: as §1

PC15 = test: as above; details: P. falciparum in erythrocytes, SYBR Green DNA, 72 h; series mostly up to 28.7 µM
Summary of the method: as §1

PC26 = test: as above; details: P. falciparum in erythrocytes, SYBR Green DNA, 72 h; series mostly up to 28.7 µM
Summary of the method: as §1

PC49 = test: as above; details: P. falciparum in erythrocytes, SYBR Green DNA, 72 h; series mostly up to 28.7 µM
Summary of the method: as §1

SC27B = test: as above; details: P. falciparum in erythrocytes, SYBR Green DNA, 72 h; series mostly up to 28.7 µM
Summary of the method: as §1

TAB109 = test: as above; details: P. falciparum in erythrocytes, SYBR Green DNA, 72 h; series mostly up to 28.7 µM
Summary of the method: as §1

TAB113 = test: as above; details: P. falciparum in erythrocytes, SYBR Green DNA, 72 h; series mostly up to 28.7 µM
Summary of the method: as §1

TAB165 = test: as above; details: P. falciparum in erythrocytes, SYBR Green DNA, 72 h; series mostly up to 28.7 µM
Summary of the method: as §1

W2 = test: as above; details: P. falciparum in erythrocytes, SYBR Green DNA, 72 h; series mostly up to 28.7 µM
Summary of the method: as §1

[1] = target: Cytochrome P450 1A2 (Homo sapiens) (UniProt P05177); test: p450-cyp1a2 (AID 410; calls by dose curve; further: potency means the concentration at half of the fitted maximal effect)
Summary of the method: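 O-Demethylation of luciferin 6' methyl ether by human CYP1A2 is monitored as luciferase luminescence. Substrate sits at Km (100uM); enzyme is 20nM. Values are scaled to 57 uM furafylline as maximal inhibition.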

[2] = target: Glucocorticoid receptor (Homo sapiens) (UniProt P04150); test: GR-GFP Redistribution (AID 450;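 active means compounds whose dose series gives a full or clear partial fitted curve of increased nuclear translocation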; further: potency means the concentration at half of the fitted maximal effect)
[3] = target: Glucocorticoid receptor (Homo sapiens) (UniProt P04150); test: GR-EFC Redistribution (AID 451; calls by dose curve; further: potency means the concentration at half of the fitted maximal effect); details: CHO-K1 GR-EFC translocation, beta-gal luminescence, 2 h
Summary of the method: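 CHO-K1 cells stably expressing nuclear-localized β-gal enzyme acceptor and GR fused C-terminally to the enzyme donor fragment; ligand-driven nuclear translocation restores β-gal by complementation. Compounds titrated up to 46 uM final, 2 h at 37 °C; luminescence read.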

[4] = target: Mitogen-activated protein kinase 10 (Mus musculus) (UniProt Q61831); test: JNK3 AlphaScreen Assay (AID 530; active means well fitted curve in either direction with a large enough effect, not every such curve was filed as active;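 further: kinase came from lysate of stimulated human HepG2 cells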; further: potency means the concentration at half of the fitted maximal effect)
Summary of the method: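 Phosphorylation of biotinylated GST-cJun(1-79) at Ser73 is measured by AlphaScreen proximity luminescence. Enzyme is JNK3 in HepG2 lysates activated with interleukin-1beta and tumor necrosis factor alpha; ATP is 10 uM final.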

[5] = target: Cytochrome P450 2C9 (Homo sapiens) (UniProt P11712); test: qHTS Assay for Inhibitors and Substrates of Cytochrome P450 2C9 (AID 883); further: nearly all actives have a fitted effect of over 60% in size; further: potency means the concentration at half of the fitted maximal effect
Summary of the method: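 CYP2C9 deoxyluciferin hydroxylation, 37C, 60 min with NADPH regeneration; 10nM enzyme, 100uM Luciferin-H (KM). Glo detection reagent stopped reaction; luminescence normalized to sulphaphenazole (57uM) full inhibition.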

[6] = target: Cytochrome P450 3A4 (Homo sapiens) (UniProt P08684); test: qHTS Assay for Inhibitors and Substrates of Cytochrome P450 3A4 (AID 884); further: nearly all actives have a fitted effect of over 50% in size; further: potency means the concentration at half of the fitted maximal effect
Summary of the method: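 Luminescent readout of luciferin produced by CYP3A4 (20 nM) dealkylation of Luciferin-PPXE, 25 uM (its KM). NADPH-driven reaction ran 60 min at RT after 10 min compound preincubation; data scaled to 57 uM ketoconazole as 100% inhibition.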

[7] = target: Cytochrome P450 2D6 (Homo sapiens) (UniProt P10635); test: qHTS Assay for Inhibitors and Substrates of Cytochrome P450 2D6 (AID 891);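 further: luciferin methyl ether substrate demethylated by CYP2D6 with NADPH regeneration; nearly all actives have a fitted effect of over 60% in size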
Summary of the method: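 Luminescent read-out of luciferin formed by 5 nM human CYP2D6 demethylating 30 uM Luciferin-ME EGE (Km level) over 60 min at room temperature after NADPH regeneration addition. Data normalized to full inhibition by 1.43 uM quinidine.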

[8] = target: Cytochrome P450 2C19 (Homo sapiens) (UniProt P33261); test: qHTS Assay for Inhibitors and Substrates of Cytochrome P450 2C19 (AID 899); further: nearly all actives have a fitted effect of over 60% in size; further: potency means the concentration at half of the fitted maximal effect
Summary of the method: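 In 50mM KPO4, the reaction held 5nM enzyme and KM-level (10uM) Luciferin-H EGE; it ran 60 min at 37C after NADPH regeneration and a 10 min compound preincubation. Luminescence values were scaled to 57uM ketoconazole as complete inhibition.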

[9] = target: DNA dC->dU-editing enzyme APOBEC-3G (Homo sapiens) (UniProt Q9HC16); test: qHTS for inhibitors of Vif-A3G interactions: Validation (AID 588379)
Summary of the method: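 Yellow fluorescence (Ex 488, Em 500-530) of Vif-coexpressing HeLa A3G-eYFP cells, scanned by Acumen cytometer, reports blocked A3G degradation. Cells plated at 700/well overnight at 37 deg C before compound addition, then a further overnight compound incubation at 37 deg C.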

[10] = target: 3',5'-cyclic-AMP phosphodiesterase 4B (Homo sapiens) (UniProt Q07343); test: qHTS Assay for Inhibitors of PDE-IV (AID 607; active means well fitted activation curve with a large enough effect in the main read-out, with a control signal flat, not every such curve was filed as active)
Summary of the method: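 The readout is membrane depolarisation from a cAMP-sensing CNG channel, detected with a potential dye at ex 535/em 590. Cells were HEK293-derived (endogenous PDE-IV) at 1000 cells/well, titrated up to 22.9 uM final.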

[11] = target: Cytochrome P450 3A4 (Homo sapiens) (UniProt P08684); test: qHTS Assay for Activators of Cytochrome P450 3A4 (AID 885); further: nearly all actives have a fitted effect of over 65% in size
Summary of the method: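 Activators are scored by enhanced luminescence from CYP3A4 conversion of luciferin-PPXE (25uM, equal to KM) to luciferin, after 60 min at RT with an NADPH-regenerating system.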

Measured: Potency

Sequence of Glucocorticoid receptor (Homo sapiens) (P04150 whole entry, looked up, the tested form may be a part): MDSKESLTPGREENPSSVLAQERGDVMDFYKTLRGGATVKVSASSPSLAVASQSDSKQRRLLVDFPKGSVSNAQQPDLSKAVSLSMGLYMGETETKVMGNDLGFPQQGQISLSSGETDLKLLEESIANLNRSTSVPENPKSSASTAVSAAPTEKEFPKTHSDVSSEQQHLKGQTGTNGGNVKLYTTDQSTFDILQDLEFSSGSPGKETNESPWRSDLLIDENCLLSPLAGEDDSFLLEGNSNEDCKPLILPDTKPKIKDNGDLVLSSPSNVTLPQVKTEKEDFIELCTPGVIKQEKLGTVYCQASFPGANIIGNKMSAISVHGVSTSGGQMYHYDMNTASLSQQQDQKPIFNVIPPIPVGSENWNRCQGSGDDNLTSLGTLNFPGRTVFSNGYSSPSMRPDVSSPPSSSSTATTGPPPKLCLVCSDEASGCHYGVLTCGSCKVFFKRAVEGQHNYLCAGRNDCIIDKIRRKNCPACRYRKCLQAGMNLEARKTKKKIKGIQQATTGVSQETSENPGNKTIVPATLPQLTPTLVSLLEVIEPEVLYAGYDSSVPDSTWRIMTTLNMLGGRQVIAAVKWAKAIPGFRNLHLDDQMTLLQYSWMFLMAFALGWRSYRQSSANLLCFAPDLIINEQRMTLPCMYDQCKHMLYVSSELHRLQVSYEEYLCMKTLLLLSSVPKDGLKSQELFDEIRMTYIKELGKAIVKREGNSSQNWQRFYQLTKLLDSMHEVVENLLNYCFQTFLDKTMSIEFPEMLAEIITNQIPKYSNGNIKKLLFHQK
Sequence of Cytochrome P450 1A2 (Homo sapiens) (P05177 whole entry, looked up): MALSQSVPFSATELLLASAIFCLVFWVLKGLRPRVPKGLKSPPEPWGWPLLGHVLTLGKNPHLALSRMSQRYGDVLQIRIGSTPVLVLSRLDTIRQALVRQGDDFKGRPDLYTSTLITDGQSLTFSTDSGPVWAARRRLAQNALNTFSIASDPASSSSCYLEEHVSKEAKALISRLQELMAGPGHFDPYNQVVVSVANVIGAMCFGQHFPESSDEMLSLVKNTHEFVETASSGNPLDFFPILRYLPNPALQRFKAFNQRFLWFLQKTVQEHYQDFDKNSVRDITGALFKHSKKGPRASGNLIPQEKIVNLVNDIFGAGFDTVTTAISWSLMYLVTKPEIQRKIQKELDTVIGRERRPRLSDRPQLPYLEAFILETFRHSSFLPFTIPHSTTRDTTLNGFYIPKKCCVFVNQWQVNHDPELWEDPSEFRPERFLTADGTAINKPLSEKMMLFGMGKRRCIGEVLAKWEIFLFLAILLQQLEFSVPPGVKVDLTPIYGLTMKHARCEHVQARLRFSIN
Sequence of Cytochrome P450 3A4 (Homo sapiens) (P08684 whole entry, looked up): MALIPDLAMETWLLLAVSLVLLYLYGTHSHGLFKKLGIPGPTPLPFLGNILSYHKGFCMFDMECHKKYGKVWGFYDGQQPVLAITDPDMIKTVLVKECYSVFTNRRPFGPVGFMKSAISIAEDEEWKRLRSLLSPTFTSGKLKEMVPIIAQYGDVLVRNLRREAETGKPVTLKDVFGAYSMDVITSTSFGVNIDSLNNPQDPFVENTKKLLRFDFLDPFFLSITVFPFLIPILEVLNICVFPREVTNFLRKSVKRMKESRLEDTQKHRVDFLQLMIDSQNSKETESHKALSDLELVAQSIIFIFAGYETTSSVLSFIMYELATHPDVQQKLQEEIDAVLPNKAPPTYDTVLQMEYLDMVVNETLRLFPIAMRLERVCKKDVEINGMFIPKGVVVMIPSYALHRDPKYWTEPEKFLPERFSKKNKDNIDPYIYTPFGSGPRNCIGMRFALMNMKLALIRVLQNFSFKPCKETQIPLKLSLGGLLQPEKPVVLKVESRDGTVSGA
Sequence of Cytochrome P450 2D6 (Homo sapiens) (P10635 whole entry, looked up): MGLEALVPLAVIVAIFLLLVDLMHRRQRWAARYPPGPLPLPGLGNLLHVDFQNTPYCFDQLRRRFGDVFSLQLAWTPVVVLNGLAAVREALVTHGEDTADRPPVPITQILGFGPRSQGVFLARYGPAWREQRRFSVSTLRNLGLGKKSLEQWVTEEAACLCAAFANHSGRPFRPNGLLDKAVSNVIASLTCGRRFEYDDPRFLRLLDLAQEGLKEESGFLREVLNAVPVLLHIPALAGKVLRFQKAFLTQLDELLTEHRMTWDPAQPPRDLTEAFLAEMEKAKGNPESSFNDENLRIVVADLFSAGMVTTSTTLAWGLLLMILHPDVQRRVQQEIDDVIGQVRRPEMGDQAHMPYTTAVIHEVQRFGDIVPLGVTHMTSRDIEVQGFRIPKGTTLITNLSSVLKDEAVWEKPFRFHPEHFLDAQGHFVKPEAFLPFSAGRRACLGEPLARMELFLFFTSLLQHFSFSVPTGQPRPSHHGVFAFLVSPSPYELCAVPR
Sequence of DNA dC->dU-editing enzyme APOBEC-3G (Homo sapiens) (Q9HC16 whole entry, looked up): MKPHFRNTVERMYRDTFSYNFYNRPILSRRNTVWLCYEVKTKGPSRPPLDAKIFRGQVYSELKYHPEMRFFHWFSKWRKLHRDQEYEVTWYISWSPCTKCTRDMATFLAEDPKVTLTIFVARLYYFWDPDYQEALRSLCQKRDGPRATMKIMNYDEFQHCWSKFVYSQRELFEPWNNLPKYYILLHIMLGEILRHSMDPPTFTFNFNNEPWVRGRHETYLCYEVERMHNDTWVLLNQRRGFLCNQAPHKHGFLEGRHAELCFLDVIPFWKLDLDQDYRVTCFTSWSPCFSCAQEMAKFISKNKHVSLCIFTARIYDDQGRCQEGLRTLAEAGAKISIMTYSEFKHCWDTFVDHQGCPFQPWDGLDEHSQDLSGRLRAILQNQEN
Sequence of Cytochrome P450 2C9 (Homo sapiens) (P11712 whole entry, looked up): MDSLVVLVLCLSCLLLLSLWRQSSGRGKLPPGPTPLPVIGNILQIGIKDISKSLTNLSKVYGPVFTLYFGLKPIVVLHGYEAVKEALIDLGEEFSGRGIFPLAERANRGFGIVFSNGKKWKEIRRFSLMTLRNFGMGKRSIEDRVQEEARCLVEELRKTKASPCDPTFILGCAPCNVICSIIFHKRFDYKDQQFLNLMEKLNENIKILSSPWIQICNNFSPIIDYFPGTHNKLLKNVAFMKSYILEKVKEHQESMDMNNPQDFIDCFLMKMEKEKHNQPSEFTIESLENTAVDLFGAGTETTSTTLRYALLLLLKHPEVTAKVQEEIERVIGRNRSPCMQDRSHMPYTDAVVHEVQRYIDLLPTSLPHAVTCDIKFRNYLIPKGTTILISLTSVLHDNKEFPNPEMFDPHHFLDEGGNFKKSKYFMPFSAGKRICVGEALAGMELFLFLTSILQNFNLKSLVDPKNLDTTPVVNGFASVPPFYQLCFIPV
Sequence of 3',5'-cyclic-AMP phosphodiesterase 4B (Homo sapiens) (Q07343 whole entry, looked up): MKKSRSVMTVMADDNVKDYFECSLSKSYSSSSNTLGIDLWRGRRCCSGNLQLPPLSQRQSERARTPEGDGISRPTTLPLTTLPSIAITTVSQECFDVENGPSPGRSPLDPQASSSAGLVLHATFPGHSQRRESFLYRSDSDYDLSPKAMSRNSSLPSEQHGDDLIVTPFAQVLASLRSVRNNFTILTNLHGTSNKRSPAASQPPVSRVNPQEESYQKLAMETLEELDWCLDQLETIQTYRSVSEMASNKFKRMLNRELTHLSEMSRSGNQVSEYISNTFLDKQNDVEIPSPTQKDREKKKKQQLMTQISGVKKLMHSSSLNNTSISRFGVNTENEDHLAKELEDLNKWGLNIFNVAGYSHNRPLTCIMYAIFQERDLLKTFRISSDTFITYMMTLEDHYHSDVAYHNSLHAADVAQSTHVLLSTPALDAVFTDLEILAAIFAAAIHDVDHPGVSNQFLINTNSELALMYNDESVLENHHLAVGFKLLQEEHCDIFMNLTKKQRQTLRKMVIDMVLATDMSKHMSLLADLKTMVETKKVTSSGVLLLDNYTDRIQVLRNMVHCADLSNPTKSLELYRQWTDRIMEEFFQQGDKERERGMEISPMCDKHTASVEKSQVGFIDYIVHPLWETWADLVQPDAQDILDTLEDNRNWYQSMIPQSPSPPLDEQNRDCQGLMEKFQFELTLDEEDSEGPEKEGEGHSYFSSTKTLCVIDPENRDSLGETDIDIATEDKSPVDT
Sequence of Cytochrome P450 2C19 (Homo sapiens) (P33261 whole entry, looked up): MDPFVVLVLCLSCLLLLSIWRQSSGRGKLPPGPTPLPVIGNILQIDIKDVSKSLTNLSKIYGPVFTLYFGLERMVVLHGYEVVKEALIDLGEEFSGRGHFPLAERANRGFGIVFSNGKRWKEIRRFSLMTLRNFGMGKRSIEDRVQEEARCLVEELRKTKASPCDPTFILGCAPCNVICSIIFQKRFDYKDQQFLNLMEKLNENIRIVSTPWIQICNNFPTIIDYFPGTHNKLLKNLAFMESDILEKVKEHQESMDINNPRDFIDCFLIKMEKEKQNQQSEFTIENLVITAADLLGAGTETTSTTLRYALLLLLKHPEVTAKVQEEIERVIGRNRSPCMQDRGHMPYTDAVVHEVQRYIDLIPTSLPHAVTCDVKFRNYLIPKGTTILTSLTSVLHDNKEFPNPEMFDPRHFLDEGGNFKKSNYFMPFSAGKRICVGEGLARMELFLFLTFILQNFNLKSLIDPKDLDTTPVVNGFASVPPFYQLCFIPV

O=C(O)[C@H]1C[C@@H](CP(=O)(O)O)CCN1
inactive: N140 | P93_24 | P94_40 | PAD | PC15 | PC26 | PC49 | SC27B | TAB109 | TAB113 | TAB165 | W2

COc1cc2c(cc1OC)C(=O)N(C)CC2
active: [1] 2 µM
inactive: [2] > 46 µM | [3] > 46 µM | [4] | [5] | [6] | [7] | [8] | [9]

CC1=CC(=O)CC(C)(C)[C@@]1(O)/C=C\C(C)=C\C(=O)O
inactive: [1] | [2] > 46 µM | [3] > 46 µM | [4] | [10] | [5] | [7] | [8]

CC(=O)Oc1cc(OC(C)=O)c2c(=O)cc(-c3ccc(OC(C)=O)c(OC(C)=O)c3)oc2c1
active: [1] 3.16 µM | [4] 10 µM
inactive: [2] > 46 µM | [3] > 46 µM | [10] | [5] | [11] | [7] | [8] | [9]

Nc1ccccc1C(=O)C[C@@H](N)C(=O)O
inactive: [1] | [2] > 46 µM | [3] > 46 µM | [4] | [10] | [5] | [7] | [8]

CC(=O)O[C@H]1CC[C@@]2(C)[C@@H](CC[C@@]3(C)[C@H]2C(=O)C=C2[C@H]4C[C@](C)(C(=O)OCCN5CCCCC5)CC[C@]4(C)CC[C@@]23C)C1(C)C
inactive: [1] | [2] > 46 µM | [3] > 46 µM | [4] | [10] | [5] | [7] | [8]

COc1cc2ccc(=O)oc2c(O)c1OCC=C(C)C
active: [1] 1.58 µM | [8] 10 µM
inactive: [2] > 46 µM | [3] > 46 µM | [4] | [10] | [11] | [9]

COc1ccc([C@@H]2CC(=O)c3c(O)cc(O[C@@H]4O[C@@H](CO[C@@H]5O[C@@H](C)[C@@H](O)[C@@H](O)[C@H]5O)[C@@H](O)[C@@H](O)[C@H]4O)cc3O2)cc1O
inactive: [1] | [2] > 46 µM | [3] > 46 µM | [4] | [10] | [5] | [7] | [8]

COc1ccc2c(=O)cc(-c3ccc(O)cc3)oc2c1
inactive: [2] > 46 µM | [3] > 46 µM | [4] | [10] | [11] | [9]
active: [1] 0.0794 µM | [5] 6.31 µM | [6] 3.16 µM | [8] 7.94 µM

C[C@H](O)[C@H](O)[C@@H](O)c1cnc2nc(N)[nH]c(=O)c2n1
inactive: [1] | [2] > 46 µM | [3] > 46 µM | [4] | [10] | [5] | [7] | [8]

N[C@@H](Cc1c[nH]c2ccccc12)C(=O)NCC(=O)O (H-Trp-Gly-OH)
inactive: [1] | [2] > 46 µM | [3] > 46 µM | [4] | [10] | [5] | [7] | [8]

COc1ccc(-c2cc(=O)c3ccc(O)cc3o2)cc1
inactive: [2] > 46 µM | [3] > 46 µM | [4] | [11] | [7] | [9]
active: [1] 0.158 µM | [6] 7.94 µM | [8] 3.16 µM

COc1cccc(-c2cc(=O)c3cc(O)ccc3o2)c1
active: [1] 1.58 µM | [6] 15.8 µM | [8] 25.1 µM
inactive: [2] > 46 µM | [3] > 46 µM | [4] | [10] | [11] | [7] | [9]
